# Assay results from ChEMBL document CHEMBL1157539, “Thousands of chemical starting points for antimalarial lead identification” (Nature, 2010).
# Test system: Plasmodium falciparum
# Experiment: GSK_TCMDC: Inhibition of Plasmodium falciparum Dd2 in whole red blood cells, using parasite LDH activity as an index of growth. Test compounds present at 2uM
# Type: functional
row,SMILES,Inhibition
1,CCc1cn2c3c(cc(C(=O)N[C@@H](Cc4ccccc4)[C@H](O)CNC4CCC4)cc13)N(C)S(=O)(=O)CC2,98%
2,CC(=O)C=C1CC(=O)N(C[C@@H](O)[C@H]2O[C@@H]3OC(C)(C)O[C@@H]3[C@H]2O)c2ccccc2N1,2%
3,CCOc1cc2ncnc(Nc3cc(Cl)c(Cl)c(Cl)c3)c2cc1OCC.Cl,98%
4,Cc1ccc(C(C#N)c2ccc3c(C(F)(F)F)cc(C(F)(F)F)nc3n2)cc1 (stereo not given),36%
5,CCOc1cc(C(=O)NCc2cc(Cl)cc(Cl)c2)ccc1-c1nc2cc(Cl)ccc2[nH]1,5%
6,Nc1cc(/C=C/c2ccc([N+](=O)[O-])o2)nc2ccccc12,81%
7,Cc1cc(N2CCCC2)nc(Nc2ccc(NC(=O)C(C)C)cc2)n1,36%
8,O=C(Nc1cccc(C(F)(F)F)c1)c1cccc(S(=O)(=O)NCC2CCN(CC3CCCCC3)CC2)c1.O=C(O)C(F)(F)F,5%
9,COc1ccc(NC(=O)Nc2ccc(Nc3nc(C)cc(N(C)C)n3)cc2)cc1,99%
10,NC(=O)c1ccccc1OCC(=O)Nc1cccc(-c2ccc(-c3nc4cc(C(F)(F)F)ccc4[nH]3)cc2)c1,17%
11,COc1cc(NC(=O)Nc2ccc([N+](=O)[O-])cc2OC)c(OC)cc1Cl,6%
12,c1cncc(NCc2ccc(-c3cc4ccncc4cc3OC3CCNCC3)s2)c1,19%
13,OC(COc1ccccc1-c1nc2ccccc2o1)CN1CCCN(CCc2ccccc2)CC1 (stereo not given),2%
14,COc1cccc(C(=O)NC(c2ccc(Cl)cc2Cl)c2cc(Cl)c3cccnc3c2O)c1 (stereo not given),76%
15,COc1ccc(NC(=O)c2ccc(-c3cc(NC(=O)c4ccnc(N5CCCC5)c4)ccc3C)s2)cc1N1CCN(C)CC1.O=C(O)C(F)(F)F,100%
16,COc1ccc(C=C2SC(=O)N=C2Nc2ccccc2)c(OC)c1,89%
17,CC(=O)N(C)c1cccc(C(=O)Nc2cccc(-c3cccc(-c4nc5cccc(C)c5[nH]4)c3)c2)c1,41%
18,COc1cc(C=CC(=O)N2CCC(CCN3CCC(c4c[nH]c5ccccc45)CC3)CC2)cc(OC)c1,23%
19,NC1CCCN(Cc2cccc(-c3ccc(-c4nc5ccccc5[nH]4)cc3)c2)C1.O=C(O)C(F)(F)F (stereo not given),73%
20,CCCCCCOc1ccc(C(=O)NCCC2CCN(CCCCCNC(=O)C=Cc3ccc(Cl)c(Cl)c3)CC2)cc1,10%

row,SMILES,Inhibition
1,COC(=O)c1ccc(-c2ccc(C(=O)NCC3CCN(c4nc(N)c5cc(OC)c(OC)cc5n4)CC3)cc2)cc1,100%
2,Cc1ccc2c(OCCN3CCC(Cc4cc5c(cc4F)OCC(=O)N5)CC3)cc(F)cc2n1.Cl,71%
3,CCSc1nnc(C2CCCN(CC(=O)Nc3cc(C(F)(F)F)ccc3Cl)C2)n1CC (stereo not given),96%
4,O=C(NCC1CCN(CC2CCCCC2)C1)c1cc(-c2cccc(C(F)(F)F)c2)cs1.O=C(O)C(F)(F)F (stereo not given),21%
5,CCCCCC(C)(C)NC[C@@H](O)[C@H](Cc1ccccc1)NC(=O)c1cc(NCC)cc(N2CCCC2=O)c1.O=CO,97%
6,Cn1nccc1C(=O)NCCNCc1ccc(-c2cccc(-c3nc4cc(F)ccc4[nH]3)c2)cc1.O=C(O)C(F)(F)F,98%
7,CN1C(C)(C)CC(NC(=O)c2ccc(-c3nc4cc(Cl)c(Cl)cc4[nH]3)cc2)CC1(C)C,97%
8,CCc1cc(OC)c(C(=O)NC2CCN(C[C@H](O)c3ccnc4ccc(OC)cc34)CC2)cc1Br,56%
9,NC(=O)c1cccc(CN2Cc3ccccc3OC3(CCN(Cc4c[nH]c5cnccc45)CC3)C2)c1.O=C(O)C(F)(F)F,2%
10,CCN1CCCC1CN(Cc1ccc(-c2ccc(C(F)(F)F)cc2)cc1)C(=O)Cn1c(CCc2cccc(F)c2F)nc(=O)c2ccccc21.O=C(O)C(O)C(O)C(=O)O (stereo not given),51%
11,CC(C)(C)C1CCc2onc(C(=O)Nc3cc(Cl)ccc3O)c2C1 (stereo not given),82%
12,Cl.O=c1nc(NCCCNCc2cc3c(Cl)cc(Cl)cc3[nH]2)[nH]c2ccccc12,4%
13,CC(=NNC(=N)N)c1ccc2c(ccc3ccccc32)c1.Cl,15%
14,Cc1ccc(Nc2nc(N)c3ccccc3n2)cc1.Cl,12%
15,Cc1cc(NCCC(=O)Nc2ccccc2)nc(NCCc2cccs2)n1.O=C(O)C(F)(F)F,20%
16,COc1ccc(C(=C(C)CC(C)C(=O)O)c2ccccc2)cc1 (stereo not given),0%
17,O=[N+]([O-])c1cccc(/C=N/Nc2ccnc3cc(F)ccc23)c1,100%
18,Cc1ccc(CN2CCCN(Cc3cccc(NC(=O)c4ccc(Cl)c(Cl)c4)c3)CC2)cc1.O=C(O)C(F)(F)F,18%
19,Cc1ccc2c(=O)c3cc(C)ccc3[nH]c2c1,94%
20,Cc1cc(NC(=O)NCCN2CCC(NS(=O)(=O)c3ccccc3Cl)C2)c2ccccc2n1 (stereo not given),43%
